Assay results: the supplement of paper PMC6555819

system: VDR:RXRa (NR concentration 270 nM, RXRa partner concentration 90 nM); experiment: PBM binding z-score (relative to random genomic background probes); higher = stronger binding; sequences stand for … in GC…GCGATTGACAGCGTAGAATGAAGG
Description: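 Protein-binding microarray (Agilent 4x180K custom design, double-stranded 60-nt probes: 5' GC cap, 34-nt variable region, 24-nt constant primer region; full probe sequence given). Purified or IVT nuclear receptor:RXRα heterodimers (3:1 NR:RXRα, mostly 270:90 nM) or homodimers were incubated for 1 h in PBS with 2% milk and no ligand, then detected with Alexa488 antibodies. Fluorescence from o1-orientation probes (~5 replicates averaged) was converted to z-scores against 500 random hg19 background probes. Variable regions are seed direct-repeat (DR0–DR5) sites, all their single-nucleotide variants and half-site ablations.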

| Sequence | PBM binding z-score |
| --- | --- |
| TCTGCTAGGTCAGTTGGTCCGCTAACGAGCTGCC | 0.677 |
| ACTAGTTGGTCCGCTGAGGTCACACACAATTCGG | 3.75 |
| TCATAGAGGTAAAGGTGAAAGTCGAACGATATGA | 0.788 |
| TTACCAAGGCGAGCTGAGGTCGTTGATCCAACTC | 1.63 |
| ATCTCTAGGTAAAAATTCAGTGAATCCCGAGGAT | -0.13 |
| AGAACGAGGGCACGCTGAGCTGATAGCAGAGTAG | 0.52 |
| CCTTAAGGGTCAAGGTTATAGCACGGGTGGTACG | 4.72 |
| CGAACTAGGTCATCCATGACAGTGAATACATTGA | 2.45 |
| GCGACTGGGGCAAAGCAGGTTACCACAAGGTTGG | 0.0392 |
| TCTCGGAGGACACGTAAGGTCAGAGCTCGACATC | 2.69 |
| ATCGCTAGGTAAAAGTTCAGTGAATCCCGAGGAT | 0.809 |
| GCAACGAGGGCAAGTTGATAGCAGAGTTTGATGG | 0.955 |
| TCTATTAGTTGAACGGCAACCGACGAGTCCGTTT | 0.759 |
| ATCTCTAGGTAAGGTTCAGTGAAAGATCGATAGA | 1.33 |
| GCTATTAGTTGAAAGGGCAACCCAATGATTCTCG | 0.662 |
| ACTCGGAGGACAAAGGACAGAGCTACGCCAGTGA | -0.523 |
| CAAACTAGGTCACCGGAAGGTCAACGTCCGCATG | 5.72 |
| TCTTGTAGATCAAGCAGGTTAAGAAAGCCTGAGT | 0.61 |
| AATACAGGGTCATCGTCGGCCAGAGTACGCACAG | 5 |
| ATCGAAAGGTCGAACGTGAGTATACCCACCCGAA | 2.88 |

| Sequence | PBM binding z-score |
| --- | --- |
| CGAACTGGGTCATTGACAGGACAGTGAATAGTAA | 2.05 |
| CGTCAAAGTACAACTAAGGTAACGTAAAGCACGC | 0.523 |
| CCTTACGGGGCACTCCAGGTTATAGCATCGGAGT | 0.0326 |
| CAGCCTAGGTCAGGGCCAATATAGGAGGAACGTT | 0.378 |
| TTACCAAGGTGAAGGGTCGTTGATGCACGCCTTG | 1.7 |
| CGTCAAAGTTCAACTAAGGTAAGGTAAAGCACGC | 4.17 |
| CCTACTGGGCCACGAAAAGTCATTGATTCAGTGA | -0.413 |
| TCTATTAGTTGAAGGGCAACGGACGAGTCCGTTT | 1.06 |
| TTACCAAGGTGAGCAGAGGTCGTTGATCCAACTC | 3.68 |
| CGTCCAAGGTCATAGGAGGTCAGCGAAGACAGAT | 6.6 |
| CCAGACAGGTGAAAGGTACCTCAGTCTGGTACGC | 0.0967 |
| CCTTACGGGACACTCCAGGTTATAGCATCGGAGT | -0.0817 |
| CCTATTAGTTTACCATAAGGGCAACCGAAGCTCG | 0.484 |
| CAGCCTAGGTCAGGGCCAGTCTAGGAGGAACGTT | 0.0507 |
| TCATATAGGTAAAAGGTGAAATTCGGTGTGGTAA | 1.58 |
| TCAGACAGGTGGAGGTAACTCAGGTACGCAGTCG | 0.574 |
| TAGCCTAGGTCATGGGGCAGTATACCACGCGAAC | 2.45 |
| CGAAGTAGGTCAAGGACAGTGAATCTCCGCACGC | 1.52 |
| CCTACTGGGCCAACAGGTCATTGATATCAACGTT | 1.93 |
| CCAGACAGCTGAAAGGTAACTCAGTCTGGTACGC | -0.0821 |
